The campaign covered roughly 290,000 compounds. About 2,200 (0.76%) were called active. Many of the other results were omitted from the sample, so actives are more common in it than they were. Values without a mark were called inactive. No stated cut-off is given here; in the data, active means inhibition above about 30%; inconclusive means no clear call, values can overlap the other calls; inactive means below that.

The target in this assay is Protein RecA (Mycobacterium tuberculosis (strain ATCC 25618 / H37Rv)) (UniProt P9WHJ3). Description: Mtb RecA intein splicing inhibitors, primary screen, biochemical, fluorescence, HTS (AID 2221).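 Further: 0% = vehicle wells and 100% = reference inhibitor control wells.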 The conditions noted are these: cell-free RecA intein splicing, hits give high values, concentration not given here.
Sequence of Protein RecA (Mycobacterium tuberculosis (strain ATCC 25618 / H37Rv)) (P9WHJ3 whole entry, looked up): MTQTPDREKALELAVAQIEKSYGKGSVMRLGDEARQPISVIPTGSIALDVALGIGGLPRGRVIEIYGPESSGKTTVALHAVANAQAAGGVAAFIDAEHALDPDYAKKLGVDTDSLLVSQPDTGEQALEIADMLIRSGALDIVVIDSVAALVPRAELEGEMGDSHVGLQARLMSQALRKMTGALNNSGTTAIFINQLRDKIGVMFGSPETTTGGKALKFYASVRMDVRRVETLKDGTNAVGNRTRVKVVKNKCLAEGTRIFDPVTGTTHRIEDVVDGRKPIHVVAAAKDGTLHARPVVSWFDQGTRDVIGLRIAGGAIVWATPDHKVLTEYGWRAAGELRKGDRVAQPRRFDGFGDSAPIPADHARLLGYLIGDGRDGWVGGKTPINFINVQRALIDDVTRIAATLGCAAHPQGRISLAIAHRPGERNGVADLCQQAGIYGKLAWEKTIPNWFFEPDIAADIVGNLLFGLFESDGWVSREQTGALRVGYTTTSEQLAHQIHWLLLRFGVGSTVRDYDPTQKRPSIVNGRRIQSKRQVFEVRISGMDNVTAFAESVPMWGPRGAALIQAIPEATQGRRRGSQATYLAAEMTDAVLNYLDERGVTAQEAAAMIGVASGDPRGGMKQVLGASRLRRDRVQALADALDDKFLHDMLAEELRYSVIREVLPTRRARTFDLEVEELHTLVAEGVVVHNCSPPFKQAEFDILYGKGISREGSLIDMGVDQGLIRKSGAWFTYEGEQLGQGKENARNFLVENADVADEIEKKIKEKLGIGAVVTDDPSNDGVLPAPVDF
As usually defined, the inhibition is the relative decrease from the control value, in per cent. `Cc1ccc(-c2nc(SCC(=O)Nc3ccccc3OC(F)F)c3c(C)c(C(=O)O)sc3n2)cc1`: the inhibition was 2.99%.
Then `O=[N+]([O-])c1c(NCCO)cc(Sc2nc3ccccc3s2)c2nonc12`, with 94.4% (active); and `CC(CO)(CO)NC(=O)c1ccc(=O)[nH]n1`, with 0.0563%; and `COc1cc(OC)c(S(=O)(=O)Nc2ccccc2C(=O)O)cc1S(=O)(=O)Nc1ccccc1C(=O)O`, with -1.6%.
Then `Nc1nc(-c2ccccc2)cc(-c2ccccc2)n1`, with 6.87%; and `CN1CCc2nc(SC(C(=O)O)c3ccccc3)c(C#N)c(-c3cccs3)c2C1` (centres undefined), with 34.8% (active).
The figure for `COc1ccc2cc1Oc1ccc(cc1)C[C@H]1c3cc(c(OC)cc3CCN1C)Oc1c(O)c(OC)cc3c1[C@H](C2)N(C)CC3` is -4.49%; for `Cc1nn(C(C)(C)C)c(OC(=O)CC(C)C)c1S(=O)(=O)c1ccccc1` it is 8.28%; for `Cc1[nH]c2ccccc2c1C(=O)CN1CCCC(C)C1` (centres undefined) it is -2.48%.
Regarding `COc1ccc(C(=O)c2c(C)oc3cc([N+](=O)[O-])c(O)c([N+](=O)[O-])c23)cc1`, the inhibition was 8.62%.
The figure for `O=C(O)c1cccc(S(=O)(=O)Nc2ccc(O)cc2Sc2nc3ccccc3s2)c1` is -3.82%; for `COc1ccc(/C=C2/C(=O)N(c3ccccc3)N=C2C)c(OC)c1` it is 70% (active).
Then `Cc1cc(C)cc(NC(=O)C2CCN(c3nc(C)cc(C)n3)CC2)c1`, with -1.54%.
Then `Cc1onc(-c2c(Cl)cccc2Cl)c1C(=O)c1c[nH]c(C(=O)NC2CC2)c1`, with 5.76%; and `O=C(OCC(=O)N(CCc1ccccc1)Cc1ccccc1)c1ccccc1[N+](=O)[O-]`, with 18.8%; and `Cc1ccc(CS(=O)(=O)c2ncc(Cl)c(C(=O)Nc3nnc(C)s3)n2)cc1`, with 61% (active).
Turning to `CCOC(=O)c1nc(Nc2ccc(C(=O)OC)cc2)c2ccccc2n1`, the inhibition is -6.39%.
Then `C/C(N)=C(/C#N)C(=O)COC(=O)C1=NN(c2ccccc2)C(=O)CC1`, with -0.739%.
Then `O=C(CSc1nc(Nc2ccccc2)nc(N2CCOCC2)n1)Nc1cc(Cl)ccc1O`, with 2.06%; and `CSc1ccc(S(=O)(=O)NCC(=O)OCC(=O)NC2(C#N)CCCCC2)cc1[N+](=O)[O-]`, with 1.65%; and `COC(=O)CC1=NN(c2nc(C)cc(C)n2)C(=O)C1`, with 36.2% (active).
For the molecule `Cc1nc(-c2ccccc2)sc1C1(C)CC(c2cccnc2)=NO1` (centres undefined), the inhibition is 1.29%.
In the case of `COCCc1nn2c(=O)cc(COC(=O)c3cc(OC)c(OC)c(OC)c3)nc2s1`, the inhibition was 0.818%.
Turning to `O=C1c2cccc3c([N+](=O)[O-])ccc(c23)C(=O)N1CC1CCCO1` (centres undefined), the inhibition was -70.4%.
The figure for `CC(Oc1cccc(Cl)c1)C(=O)NC1CC(C)(C)NC(C)(C)C1` (centres undefined) is 1.06%; for `C[C@H](NC(=O)C1CCN(S(=O)(=O)c2ccccc2)CC1)C(=O)NCc1ccccc1` it is 1.64%; for `C=CCOC(=O)C1=C(C)OC(N)=C(C#N)C1c1ccc(F)cc1` (centres undefined) it is 5.83%.
Then `COc1ccc(OC)c(/C(C)=N\NC(=O)c2cc3cc(Cl)ccc3n2C)c1`, with 9.04%; and `COCc1[nH]nc2c1C(C1C=CCCC1)C(C#N)=C(N)O2` (centres undefined), with -0.266%.
Then `O=C(CSC1=NCCS1)Nc1nc(-c2ccccc2)cs1`, with 37.4% (active).
As for `Oc1c(Cl)cc(Cl)c(Cl)c1Cc1c(O)c(Cl)cc(Cl)c1Cl`, the inhibition is 43.2% (active).
The figure for `Cc1ccc(SC(CC(=O)c2ccc(C(C)(C)C)cc2)C(=O)O)cc1` (centres undefined) is 8.11%; for `CC(C)(C)C(=O)N1CCC[C@@]1(CO)C(=O)O` it is -0.553%.
Then `O=[N+]([O-])c1ccc(N2CCN(c3ccc(F)cc3)CC2)cn1`, with 0.617%; and `C#CCN1C(=O)C(O)(CC(=O)c2cc(OC)ccc2OC)c2ccccc21` (centres undefined), with 2.4%; and `Cc1cccc(NC(=O)c2nc[nH]c2C(=O)NCC(=O)OCc2ccccc2)c1`, with -3.32%.
The figure for `O=C(Cc1cc(=O)[nH][nH]1)N/N=C/c1ccccc1[N+](=O)[O-]` is 86.9% (active); for `CC(=O)Nc1cccc(NC(=O)CSc2nccn2Cc2ccc(F)cc2)c1` it is -1.4%; for `COc1cccc(NC(=O)c2ccc3c(SCC(=O)O)c4c(nc3c2)CCCC4)c1` it is 16.6%.
On to `CN(C)S(=O)(=O)c1ccc(C(=O)NCCN=C2NS(=O)(=O)c3ccccc32)cc1`, for which the inhibition is -1.53%.
Then `CC(C)C(C)NC(=O)COc1nc2ccccc2nc1N(C)C1CCCCC1` (centres undefined), with -2.05%; and `Cc1nn(Cc2ccccc2)c2c1C(c1ccccc1)C(C#N)=C(N)O2` (centres undefined), with 66.3% (active).
The figure for `CCOC(=O)c1ccc(Nc2cc3ccccc3c(=O)[nH]2)cc1` is 62.4% (active); for `CCCCN1C(=O)/C(=C(/C#N)C(N)=O)c2ccccc21` it is 1.79%.
On to `C=CCN(C(=O)Nc1ccc2oc(C)nc2c1)c1ccccc1`, for which the inhibition is 1.61%.
The figure for `Cc1ccc(NC(=O)CSc2nnc(CNC(=O)c3ccccc3F)o2)cc1` is -1.52%; for `COc1ccc(-c2cc(C(=O)n3cnc4ccccc43)c3ccccc3n2)cc1` it is 37.7% (active); for `O=C(Cc1c[nH]c2ccccc12)OCCOC(=O)Cc1c[nH]c2ccccc12` it is 1.52%.
The figure for `COc1cccc(CCNC(=O)c2cccc(NC(=O)C3=C(C)OCCS3)c2)c1` is -0.654%.
The figure for `Cc1ccc(CNC(=O)COc2ccc3c(c2)CCC3)cc1` is 1.94%.
`CCCc1cc(=O)oc2c(C)c(OCC(=O)Nc3ccccn3)ccc12`: the inhibition was 0.212%.
Then `Cc1cccc(NC(=S)Nc2ccc3cn[nH]c3c2)c1`, with 3.44%; and `Oc1ccc(/C=N/NC2=NCCCCC2)c(O)c1`, with -9.19%.
Then `CCOC(=O)c1c(NC(=O)CCl)sc(C(=O)N(CC)CC)c1C`, with 46.7% (active).
In the case of `COc1ccc(N(CC(=O)NCC2CCCO2)C(=O)CCC(=O)Nc2nccs2)c(OC)c1` (centres undefined), the inhibition is 1.28%.
The figure for `COc1ccc(/C=C2/C(=O)OCc3cc(OC)c(OC)cc32)c(OC)c1` is -0.742%; for `Cc1n[nH]c(C)c1S(=O)(=O)N1CCCC(C(=O)Nc2ccc(Br)cc2)C1` (centres undefined) it is -13.2%.
Then `COc1ccc(-c2cc(C(F)(F)F)nc(NCc3cccnc3)n2)cc1`, with -1.1%; and `O=C(CN1C(=O)C2C3C=CC(C3)C2C1=O)Nc1nc(-c2ccccn2)cs1` (centres undefined), with -1.82%; and `Cc1c(-c2ccccc2)nc(N)c(C#N)c1-c1cccs1`, with -1.05%.
Then `Cc1ccc(-n2c(=O)cc(N3CCN(Cc4ccccc4)CC3)[nH]c2=O)cc1`, with -1.51%.
Regarding `O=C1COc2ccc(S(=O)(=O)Nc3ccc(OC(F)(F)F)cc3)cc2N1`, the inhibition is -0.276%.
Then `O=C(Cc1ccc2c(c1)CCCC2)Nc1ccccc1Cl`, with 5.79%.
Then `Cc1ccsc1/C=N/NC(=O)Cc1cc(=O)[nH][nH]1`, with 93.6% (active); and `CCCNC(=O)OC[C@H]1O[C@H](CCO/N=C/[C@@H](NS(=O)(=O)c2ccc(C)cc2)[C@H](C)/C=C/CC(=O)OC)C=C[C@@H]1Oc1ccc(OC)cc1`, with 4.43%.
Then `Cn1cc(CCC(=O)NC2CC2)c2ccccc21`, with -0.418%; and `O=C(CSc1nc2[nH]ncc2c(=O)[nH]1)Nc1ccc(F)cc1`, with -1.71%; and `COc1ccc(NC(=O)C(NC(C)=O)C(=O)NCc2ccccc2Cl)cc1` (centres undefined), with -12.2%.
In the case of `CCN(CCNC(=O)C1=C(C)C(=O)OC12CCC(C)CC2)c1ccccc1` (centres undefined), the inhibition is -9.04%.
Then `Cc1cc(C)n2nc(C(=O)NC(C)(C)C)nc2n1`, with -3.67%.
Then `CCN(CC)S(=O)(=O)c1cc([N+](=O)[O-])ccc1NNC(=O)Nc1ccccc1`, with 0.713%.
On to `CC1=NN(c2ccccc2)C(=O)C1C(=O)c1ccc([N+](=O)[O-])cc1` (centres undefined), for which the inhibition is 5.51%.
Consider `CN(C)c1ccc(C=C2C(=O)OC3(CCCC3)OC2=O)cc1`, for which the inhibition is -3.67%.
Then `COC(=O)C1=C(Nc2ccc(C)cc2)C=C(C)C(C(=O)OC)C1c1ccc(F)cc1` (centres undefined), with -4.47%; and `O=C1/C(=C/c2ccc3c(c2)OCO3)CCC/C1=C\c1ccc2c(c1)OCO2`, with 30.4% (active).
As to `O=C(Nc1ccc(Cl)cc1)C1c2cccc[n+]2CC(=O)N1Cc1ccc2c(c1)OCO2` (centres undefined), the inhibition was 36.5% (active).
The figure for `Cc1ccccc1C(=O)N1CCC(C(=O)Nc2ccc(S(=O)(=O)N(C)C(C)C)cc2)CC1` is 0.242%.
With `Cc1ccc(N(Cc2cc(=O)[nH]c3ccccc23)C(=O)CCl)cc1`, the inhibition is 69.5% (active).
`COc1ccccc1C1C(C#N)=C(N)Oc2c1c(-c1ccccc1)nn2-c1ccccc1` (centres undefined): the inhibition was 35.8% (active).
Then `Cc1ccc(/C=C2\SC(=S)N(CCC(=O)Nc3ccc(O)cc3)C2=O)cc1`, with 3.35%; and `CC(=O)c1sc(NC(=O)C2=NN(c3ccccc3)C(=O)CC2)nc1C`, with -1.59%.
The figure for `COCCCC1CCN(C(=O)C2CCC(=O)N(C3CCCCCC3)C2)CC1` (centres undefined) is -0.89%; for `COC(=O)c1nc(NC(=O)c2ccc(F)cc2)n[nH]1` it is 22.9%.
Then `CCOC(=O)C(CC)Sc1ncnc2c1nnn2-c1ccc(F)cc1` (centres undefined), with 36.6% (active).
For the molecule `Cc1ccc(OCc2nc3ccccc3n2C)cc1`, the inhibition is 1.88%.
Then `CC(C)Oc1ccc(CCC(=O)NNC(=S)NCc2ccccc2)cc1`, with 0.193%.
Then `CCOC(=O)N1CCC(c2cc(=O)n(-c3ccccc3)[nH]2)CC1`, with 95.5% (active); and `CSCC[C@H](NC(=O)N1CCn2c1nc1ccccc12)C(=O)NC1CCCCC1`, with 0.784%; and `S=c1nccc(-c2cc(Cl)sc2Cl)[nH]1`, with 2.58%.

The values are drawn from PubChem BioAssay AID2221 (Broad Institute, 2009).
